Source: PubChem (National Center for Advancing Translational Sciences (NCATS))
An excerpt weighted towards active compounds, which were near 20% of everything screened.
Pf growth 96h – Primary qHTS for delayed death inhibitors of the malarial parasite plastid, 96 hour incubation; Potency, µM (top dose mostly 28.7 µM), actives largely listed as inhibitors; P. falciparum luciferase reporter growth, 96 h; hit rate 6.9% among 320,000; AID 504834, 2011
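Delayed-death screen, second-generation endpoint: infected erythrocytes, 2% hematocrit, 0.05% parasitemia final; 96 hours at 37 C, 5% CO2; luciferase detection reagent; luminescence decrease equals reduced growth.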
Shiga toxin inh – A qHTS for Small Molecule Inhibitors of Shiga Toxin. Vero cells, Shiga toxin protein synthesis inhibition reporter. inhibition, % at 38.7 µM. hit rate 9.2% among 290,000. AID 2315, 2010; in the data active = inhibition mostly above about 28%, no sharp cut-off; inactive = mostly below about 43%
CHX counter – Cycloheximide Counterscreen for Small Molecule Inhibitors of Shiga Toxin | hit rate 12% among 300,000 | max response, % | cell reporter, cycloheximide protein synthesis inhibition counterscreen; in the data active = max response mostly above about 13%, no sharp cut-off; inactive = mostly below about 14%; note: read at 38.3 µM for the half of the compounds with a filed dose
Pf growth 48h – Primary qHTS for delayed death inhibitors of the malarial parasite plastid, 48 hour incubation; P. falciparum luciferase growth in erythrocytes, 48 h; Potency, µM (series often up to 28.7 µM), actives largely listed as inhibitors; hit rate 5.9% among 310,000
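Luciferase-expressing parasites in RBCs, 2% Hct / 0.1% parasitemia final; RPMI 1640 + 0.5% Albumax; 37 C, 5% CO2, one generation; luminescence read-out, lower signal = inhibition.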
HCMV inh – qHTS Assay for inhibitors of the human cytomegalovirus (HCMV); HFF cells, HCMV-luciferase reporter, 72 h; active compounds read low; activity change, negative = inhibition, % at 57.5 µM; hit rate 4.5% among 410,000; AID 1259415, 2018; in the data active = activity change below about -60%; inconclusive = no clear call, values can overlap the other calls; inactive = above about -39%
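Steps: HFFs plated, 16 h 37C; compounds added; HCMV-luciferase added to MOI 1 PFU/cell; 72 h 37C; OneGlo reagent, 5 min room temperature; luminescence read, normalized to controls.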
Large screens that a line does not name were inactive. Unless noted, calls come from the whole dose curve; as a rule, active = well fitted inhibition curve with a large enough effect; inconclusive = small, poorly fitted or top-dose-only effect, or another doubt; inactive = no such curve, though single readings can be large or run the other way.

Cc1cccc(-c2noc(-c3ccccc3OCC(=O)Nc3ccc([N+](=O)[O-])cc3)n2)c1	none (no result: Pf growth 96h, Shiga toxin inh, CHX counter, Pf growth 48h)
COC(=O)[C@@]1(Cc2ccc(OC)cc2)[C@H]2c3cc(C(=O)N(C)C)n(Cc4c(CO)[nH]cc(C)c4=O)c3C[C@H]2CN1C(=O)c1ccccc1	none (no result: Pf growth 96h, Shiga toxin inh, CHX counter, Pf growth 48h)
O=C(O)COc1ccccc1/C=C1\SC(=Nc2ccc(F)cc2)N(c2ccc(F)cc2)C1=O	Pf growth 96h inconclusive, Pf growth 48h 10.4µM
CCN(C(=O)COC(=O)CNC(=O)c1ccc2ccccc2c1)C1CCS(=O)(=O)C1 (centres undefined)	none
CCCC(=O)Nc1ccc(-c2nc3cc(C)c(C)cc3o2)cc1	Pf growth 96h inconclusive, Shiga toxin inh 119.1, CHX counter 35.5
CCc1cccc(NC(=O)c2c(C)oc3ncnc(N4CCCCC4)c23)c1	none (no result: Pf growth 96h, Shiga toxin inh, CHX counter, Pf growth 48h)
COc1ccc([C@@H]2CC=C(C(=O)O)[C@H](c3ccc(Cl)cc3)N2S(=O)(=O)c2ccc(Cl)cc2)cc1	Pf growth 48h inconclusive (no result: Shiga toxin inh, CHX counter)
Cc1nc2c(c(=O)c3ccccc3n2C)c(=O)n1C1CCCCCC1	none
O=C(Nc1ccc(CN2CCCCC2)cc1)c1sc2ccccc2c1Cl	Pf growth 96h inconclusive, CHX counter 23
CSc1cccc(NC(=O)C2C3C=CC4(O3)C2C(=O)N(CCCN2CCOCC2)C4C(=O)NC2CCCCC2)c1 (centres undefined)	HCMV inh inconclusive
COC(=O)c1c(N)n(-c2ccc(OC)c(Cl)c2)c2nc3ccccc3nc12	none (no result: Pf growth 96h, Shiga toxin inh, CHX counter, Pf growth 48h)
O=C(NC(=S)Nc1cnc2ccccc2c1)c1ccccc1	Shiga toxin inh 63, CHX counter 47
Cc1nc(-c2ccc(Cl)cc2)sc1C1(C)CC(c2ccccc2Br)=NO1 (centres undefined)	none (no result: Pf growth 96h, Shiga toxin inh, CHX counter, Pf growth 48h)
CN(C)c1cccc(NC(=O)C2Cc3c(-c4cccnc4)ccnc3O2)c1 (centres undefined)	none (no result: Pf growth 96h, Shiga toxin inh, CHX counter, Pf growth 48h)
Fc1ccc(NC(=S)N2CCN(c3cccc(C(F)(F)F)c3)CC2)cc1	HCMV inh inconclusive
O=C(c1ccccc1F)N1c2nc(-c3ccco3)nn2C2(CCCCC2)[C@@H]2CCCC[C@@H]21	none (no result: Pf growth 96h, Shiga toxin inh, CHX counter, Pf growth 48h)
CCN(CC)c1sc(S(=O)(=O)c2ccccc2)nc1S(=O)(=O)c1ccc(C)cc1	HCMV inh -73.3 (no result: Pf growth 96h, Shiga toxin inh, CHX counter, Pf growth 48h)
CCCCCCCCCCNC(=O)CCn1[nH]c(=O)c2ccccc2c1=O	none (no result: Pf growth 96h, Shiga toxin inh, CHX counter, Pf growth 48h)
CCOc1ccccc1NC(=O)CSc1nc2cc(O)ccc2c(=O)n1-c1ccc(OC)c(OC)c1	Pf growth 96h inconclusive, Pf growth 48h inconclusive, HCMV inh -71.8
CCN(CC)S(=O)(=O)c1ccc(-c2ccc(S(=O)(=O)N(CC)CC)cc2)cc1	Pf growth 96h inconclusive, HCMV inh -64.2
CC1CCN(c2ccc(-c3cccc(NS(=O)(=O)c4ccc(F)cc4F)c3)nn2)CC1	HCMV inh -100 (no result: Pf growth 96h, Shiga toxin inh, CHX counter, Pf growth 48h)
CC12CCC(C(=O)Nc3nc4ccccc4s3)(OC1=O)C2(C)C (centres undefined)	Shiga toxin inh 85, CHX counter 29
Cc1cccc2sc(NC(=O)c3ccc(OCC4CCCO4)cc3)nc12 (centres undefined)	Shiga toxin inh 100.4, CHX counter 45.6, Pf growth 48h inconclusive
COc1ccc(C(=O)Nc2nnc(SCc3cc(=O)c4cc(C)cc(C)c4[nH]3)s2)cc1	none (no result: Pf growth 96h, Shiga toxin inh, CHX counter, Pf growth 48h)
Cc1ccc(NC(=O)C2CCN(S(=O)(=O)c3ccc(N4CCCC4=O)cc3)CC2)cc1Cl	Pf growth 96h 5.9µM, Pf growth 48h inconclusive, HCMV inh -86
Cc1c(C(=O)N/N=C/c2ccncc2)no[n+]1[O-]	CHX counter 21
COc1ccc(N=C2S/C(=C\c3ccc(C)o3)C(=O)N2CC(C)C)cc1	Pf growth 96h 3.3µM (no result: Pf growth 48h)
O=C(CN1C(=O)COc2ccccc21)NCCCN1CCN(Cc2ccccc2)CC1	Pf growth 96h 0.37µM (no result: HCMV inh)
CS(=O)(=O)N1CCC(Oc2ccccc2C(=O)N2CCC[C@H]2CO)CC1	CHX counter 17
C#CCN1CC(COCCCC)Oc2cccc(F)c2S1(=O)=O (centres undefined)	none (no result: Pf growth 96h, Shiga toxin inh, CHX counter, Pf growth 48h)
O=C(O)CCC(=O)Nc1ccc(Br)cn1	none (no result: Pf growth 96h)
COc1ccc(NC(=O)COC(=O)CC2CCCC2)cc1	none (no result: Pf growth 96h, Shiga toxin inh, CHX counter, Pf growth 48h)
CC(=O)c1ccc(NC(=S)NNC(=O)c2ccncc2)cc1	CHX counter 16
COc1cc(O)c(C(CCN2CCCCC2)c2ccc(N(C)C)cc2)c(OC)c1 (centres undefined)	Pf growth 96h 0.828µM, Pf growth 48h 1.31µM
Cc1ccc(S(=O)(=O)N2CCN(c3ccc(C(F)(F)F)cc3[N+](=O)[O-])CC2)cc1	Pf growth 48h inconclusive, HCMV inh -76.9
CNc1nc(N/N=C/c2ccc([N+](=O)[O-])cc2)nc(Nc2ccccc2)n1	Pf growth 96h inconclusive, Pf growth 48h 3.3µM
